An excerpt weighted towards active compounds, which were near 4.4% of everything screened.
TRHR PAM – allosterically enhances the human TRH receptor | P34981 | TRHR cells, fluo-8 calcium fluorescence, EC20 TRH enhancement | enhancement, % at 2 µM | actives 0.66% (n = 360,000); in the data active = enhancement above about 30%
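Enhancer read-out: after compound pinning and an initial kinetic agonist-mode read, an EC20 of TRH (10 nM final) was injected and fluo-8 calcium signal (Ex 480/Em 530) followed at 1 s/cycle for 100 cycles in TRHR-expressing cells.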
D1 ag – activates the human D1 dopamine receptor. actives 1% (n = 360,000). activation, % at 2 µM. AID 504660. HEK293 T-REx D1 cells, calcium flux, agonist mode. P21728
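Inducible HEK293 T-REx D1 cells, force-coupled to calcium signalling, were plated at 4000 cells/well with tetracycline and held overnight at 30 C. After no-wash calcium dye loading, compound-evoked calcium rise over 180 s flagged agonists.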
D1 PAM – enhances dopamine response at the human D1 receptor. P21728. HEK293 TREx D1 cells, calcium flux, dopamine EC20 potentiation. potentiation, % at 10 µM. actives 0.036% (n = 360,000). AID 504651; in the data active = potentiation above about 30%
D1 antag – human D1 dopamine receptor antagonism. HEK293 TREx D1 cells, calcium flux, dopamine EC80; hits give low values. P21728. AID 504652. activity change, negative = inhibition, % at 10 µM. actives 3.2% (n = 360,000); in the data active = activity change below about -30%
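Tetracycline-induced HEK293 Trex D1 cells, force-coupled to calcium, dye-loaded; compounds added and read 180 s, then EC80 dopamine added and calcium flux tracked kinetically another 180 s.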
USP1 inh – USP1/UAF1 (human) deubiquitinase inhibition | recombinant USP1/UAF1, Ub-Rhodamine cleavage fluorescence | actives 0.23% (n = 390,000) | Potency, µM (doses to about 57.1 µM), usual class: inhibitors; active = well fitted inhibition curve with a large enough effect; inconclusive = small, poorly fitted or top-dose-only effect; inactive = no such curve, though single readings can be large or run the other way; also: nearly all actives have a fitted effect of over 60% in size
Target sequence (O94782 whole entry, looked up): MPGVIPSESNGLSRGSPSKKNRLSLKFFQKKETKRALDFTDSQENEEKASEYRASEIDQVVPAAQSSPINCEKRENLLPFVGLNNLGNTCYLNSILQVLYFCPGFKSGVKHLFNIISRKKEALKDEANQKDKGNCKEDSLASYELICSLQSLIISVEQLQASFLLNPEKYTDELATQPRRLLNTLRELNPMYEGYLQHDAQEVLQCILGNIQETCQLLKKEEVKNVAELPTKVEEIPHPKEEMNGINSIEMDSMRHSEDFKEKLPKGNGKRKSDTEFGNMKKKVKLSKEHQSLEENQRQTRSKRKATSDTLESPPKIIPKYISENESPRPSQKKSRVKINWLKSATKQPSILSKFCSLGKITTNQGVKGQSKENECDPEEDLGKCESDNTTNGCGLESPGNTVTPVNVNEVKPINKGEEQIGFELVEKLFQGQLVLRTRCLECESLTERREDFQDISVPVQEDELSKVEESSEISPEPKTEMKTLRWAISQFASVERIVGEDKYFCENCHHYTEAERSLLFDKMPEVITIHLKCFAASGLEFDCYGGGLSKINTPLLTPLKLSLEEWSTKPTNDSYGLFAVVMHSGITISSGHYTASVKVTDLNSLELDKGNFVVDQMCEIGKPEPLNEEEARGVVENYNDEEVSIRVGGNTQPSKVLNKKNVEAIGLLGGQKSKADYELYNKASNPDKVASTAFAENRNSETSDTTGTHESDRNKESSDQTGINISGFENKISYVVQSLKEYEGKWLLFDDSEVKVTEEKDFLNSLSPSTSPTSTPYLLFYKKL
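In this screen, compounds sit with the deubiquitinase complex (1nM) for 15 min at room temperature before Ub-Rho is added at 150nM final. Fluorescence rise is then followed for 6 reads every 60 seconds.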
TRHR agonist – activates the human TRH receptor | actives 0.18% (n = 360,000) | activation, % at 2 µM | TRHR cells, calcium flux fluo-8, FDSS agonist mode | AID 493084 | P34981
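In this calcium-flux screen, cells bearing human TRHR are dye-loaded with fluo-8, baselined for 10 cycles, then exposed to library compounds; positive kinetic calcium responses during the agonist phase mark hits, with TRH as control.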
Numbers stand for hits; ! = a repeat was not active. Rule as the data show it, unless noted: active = activation above about 30%; inactive = the rest.

For COc1ccc(NC(=O)Cn2c(=O)n(CCc3ccccc3)c(=O)c3c4c(sc32)CCCC4)cc1 the results were TRHR PAM inactive, D1 ag inactive, D1 PAM inactive, D1 antag inactive, USP1 inh inactive and TRHR agonist inactive.
Screening COc1cccc(N2CCN(Cc3nnnn3C3CCCCC3)CC2)c1 returned TRHR PAM inactive, D1 ag inactive, D1 PAM inactive, D1 antag inactive, USP1 inh inactive and TRHR agonist inactive.
Cc1ccc(-n2nc(C(=O)N(C)c3ccc(C)c(C)c3)c3c4ccccc4n(C)c3c2=O)cc1 was read as TRHR PAM inactive, D1 ag inactive, D1 PAM inactive, D1 antag inactive, USP1 inh inactive and TRHR agonist inactive.
For COc1ccc(/C=C2/SC(=S)N(Cc3ccccc3)C2=O)cc1O the results were TRHR PAM inactive, D1 ag inactive, D1 PAM inactive, D1 antag inactive, USP1 inh inactive and TRHR agonist inactive.
Cc1ccc(N=CC=C2OC(C)(C)C(C)(C)O2)c(C)c1 was read as TRHR PAM inactive, D1 ag inactive, D1 PAM inactive, D1 antag -42, USP1 inh inactive and TRHR agonist inactive.
`CCOC(=O)c1[nH]c(C)c(C(=O)OCC)c1C` gave TRHR PAM inactive, D1 ag inactive, D1 antag inactive, USP1 inh inactive and TRHR agonist inactive.
Screening O=[N+]([O-])c1ccc(N/N=C/c2c[nH]c3ccccc23)cc1 returned TRHR PAM inactive, D1 ag 81.0, D1 PAM inactive, D1 antag inactive, USP1 inh inactive and TRHR agonist 32.4.
Screening CCS(=O)(=O)n1nc(-c2ccco2)nc1NCc1ccc(C(C)C)cc1 returned TRHR PAM inactive, D1 ag inactive, D1 PAM inactive, D1 antag inactive, USP1 inh inactive and TRHR agonist inactive.
For O=C(CCS(=O)(=O)c1cccs1)Nc1ccc(C(=O)Nc2ccccc2F)cc1 the results were TRHR PAM inactive, D1 ag inactive, D1 PAM inactive, D1 antag inactive, USP1 inh inactive and TRHR agonist inactive.
O=C(O)C1(Nc2ccccc2Cl)CCCC1 was read as USP1 inh inactive.
CC1=C(C(=O)OC(C)C)C(c2cccs2)C(C(=O)OC(C)C)=C(C)N1 was read as TRHR PAM inactive, D1 ag inactive, D1 PAM inactive, D1 antag -32, USP1 inh inactive and TRHR agonist inactive.
`O=C(CCn1ccc2cc(S(=O)(=O)N3CCCC3)ccc21)NCc1ccccc1F` gave TRHR PAM inactive, D1 ag inactive, D1 PAM inactive, D1 antag -31!, USP1 inh inactive and TRHR agonist inactive.
For CCCCCOc1ccccc1CN1C(=O)C(=O)c2cc(C)ccc21 the results were TRHR PAM inactive, D1 ag inactive, D1 PAM inactive, D1 antag inactive, USP1 inh inactive and TRHR agonist inactive.
Screening CN(C)c1ccc(CN(C(=O)c2cccs2)C2CCS(=O)(=O)C2)cc1 (centres undefined) returned TRHR PAM inactive, D1 ag inactive, D1 PAM inactive, D1 antag inactive, USP1 inh inactive and TRHR agonist inactive.
For CCC1=Nc2cc(C(=O)N3CCC(C)CC3)ccc2Sc2ccc(C)cc21 the results were TRHR PAM inactive, D1 ag inactive, D1 PAM inactive, D1 antag inactive, USP1 inh inactive and TRHR agonist inactive.
`Cc1ccc(-n2c(=O)c3cccnc3n2CC(=O)Nc2ccc(Br)cc2)cc1C` gave TRHR PAM inactive, D1 ag inactive, D1 PAM inactive, D1 antag inactive, USP1 inh inactive and TRHR agonist inactive.
CNC(=O)c1ccc(OC2CSC2)cc1 was read as TRHR PAM inactive, D1 ag inactive, D1 PAM inactive, D1 antag -49.3, USP1 inh inactive and TRHR agonist inactive.
C=CCn1c(SCC(=O)Nc2cc(C)on2)nc2sc(CC)cc2c1=O was read as TRHR PAM inactive, D1 ag inactive, D1 PAM inactive, D1 antag -42, USP1 inh inactive and TRHR agonist inactive.
CCN(CC(=O)Nc1c(F)cccc1F)C(=O)Cc1ccc2c(c1)OCCO2 was read as TRHR PAM inactive, D1 ag inactive, D1 PAM inactive, D1 antag inactive, USP1 inh inactive and TRHR agonist inactive.
`O=C(OCn1ncc(Cl)c(Cl)c1=O)c1cccc(C(F)(F)F)c1` gave TRHR PAM inactive, D1 ag inactive, D1 PAM inactive, D1 antag -36, USP1 inh inconclusive and TRHR agonist inactive.
For Cc1cc(O)ccc1Nc1nc(-c2cccs2)cs1 the results were TRHR PAM inactive, D1 ag inactive, D1 PAM inactive, D1 antag inactive, USP1 inh inconclusive and TRHR agonist inactive.
Screening COc1ccc(OC)c(-c2cc(C(=O)Nc3c(C)nn(Cc4ccc(Cl)cc4)c3C)no2)c1 returned TRHR PAM inactive, D1 ag inactive, D1 PAM inactive, D1 antag inactive, USP1 inh inactive and TRHR agonist inactive.
For C=CCc1cc(Cl)ccc1OCCNCCN1CCOCC1 the results were TRHR PAM inactive, D1 ag inactive, D1 PAM inactive, D1 antag -87, USP1 inh inactive and TRHR agonist inactive.
COc1ccccc1N1CCN(C(=O)c2cc(S(=O)(=O)N3CCC(C)CC3)cn2C)CC1 was read as TRHR PAM inactive, D1 ag inactive, D1 PAM inactive, D1 antag inactive, USP1 inh inactive and TRHR agonist inactive.
`Fc1ccc(CNC(=S)NCc2cccc(Cl)c2)cc1` gave TRHR PAM inactive, D1 ag inactive, D1 PAM inactive, D1 antag -33, USP1 inh inactive and TRHR agonist inactive.
Screening Cc1cc(OC(=O)c2cc(-c3ccc4c(c3)OCCO4)on2)ccc1Cl returned TRHR PAM inactive, D1 ag inactive, D1 PAM inactive, D1 antag -36, USP1 inh inactive and TRHR agonist inactive.
CN(C)c1ccc(/C=C2\SC(=S)N(Nc3ncc(C(F)(F)F)cc3Cl)C2=O)cc1 was read as TRHR PAM inactive, D1 ag 168, D1 PAM inactive, D1 antag -63, USP1 inh 25µM and TRHR agonist 80.
